Measured values taken from PubChem BioAssay (Tox21).
“And” between values parts separate entries of the source, which are not always exact repeats. Equal values may be shown once. Records with an inconclusive call do not appear. Some structures have more than one record in an assay (separate samples or runs), and their calls can disagree. The source made the active and inactive calls. Unless noted, calls come from the whole dose curve; as a rule, active = well fitted curve in the direction sought with a large enough effect in the repeat runs; inconclusive = weak or mixed curves; inactive = no such curve, though single readings can be large; an effect the other way counts as inactive or inconclusive.

Assays:
[1] = qHTS assay to identify small molecule agonists of the estrogen related receptor signaling pathway with the pleiotropic PPARgamma coactivator (PGC) (AID 1224823)
In short: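 Luminescence from One-Glo reagent (30 min, room temperature) was read after 18 h compound treatment at 37 C of PGC/ERR cells plated 6 h beforehand; compounds delivered in DMSO by pin tool.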

[2] = qHTS assay to identify small molecule antagonists of the estrogen related receptor (ERR) signaling pathway from Tox21 library - cell viability counter screen (AID 1224834); note: nearly all actives have a fitted effect of over 30% in size
In short: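 In this quantitative HTS format, ERR cells receive compounds in DMSO and are incubated for 17.5 h at 37 C. Live-cell protease activity is then detected with CellTiter-Fluor.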

[3] = biological target: Luciferin 4-monooxygenase (Photinus pyralis) (UniProt P08659); experiment: qHTS assay to identify small molecule inhibitors of firefly luciferase (AID 1224835); note: nearly all actives have a fitted effect of over 25% in size; note: potency is the fitted concentration of half-maximal effect
In short: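 Inhibition of purified Photinus luciferase is measured by luminescence. Substrate levels (D-luciferin, ATP) sit at their KM values. Each compound is tested in a concentration series.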

[4] = qHTS assay to identify small molecule agonists of the constitutive androstane receptor (CAR) signaling pathway - cell viability counter screen (AID 1224836); note: nearly all actives have a fitted effect of over 45% in size
In short: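 Fluorescence from CellTiter-Fluor indicates live cells after 23 h exposure. The human hepatoma line expresses hCAR and a CYP2B6-2.2kb reporter. Incubation medium contains 0.75 uM PK11195 (final).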

[5] = qHTS assay to identify small molecule antagonists of the constitutive androstane receptor (CAR) signaling pathway - cell viability counter screen (AID 1224837); note: nearly all actives have a fitted effect of over 45% in size
In short: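 In quantitative HTS format, compounds at 15 concentrations were applied to HepG2 cells double-transfected with hCAR and CYP2B6-2.2kb under 50 nM CITCO stimulation; live-cell protease activity was read after 23 hr via CellTiter-Fluor.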

[6] = biological target: Nuclear receptor subfamily 1 group I member 3 (Homo sapiens) (UniProt Q14994); experiment: qHTS assay to identify small molecule antagonists of the constitutive androstane receptor (CAR) signaling pathway (AID 1224838); note: nearly all actives have a fitted effect of over 40% in size
In short: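 CITCO-stimulated (50 nM final) HepG2 cells stably transfected with hCAR and CYP2B6-2.2kb luciferase were exposed to compounds at 15 concentrations for 24 h at 37 C/5% CO2. A luciferase reagent was added and luminescence recorded after 30 min.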

[7] = biological target: Nuclear receptor subfamily 1 group I member 3 (Homo sapiens) (UniProt Q14994); experiment: qHTS assay to identify small molecule agonists of the constitutive androstane receptor (CAR) signaling pathway (AID 1224839); note: nearly all actives have a fitted effect of over 15% in size; note: potency is the fitted concentration of half-maximal effect;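 for activation: HepG2 cells stably carrying human CAR and a CYP2B6 luciferase reporter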
In short: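 Stable hCAR/CYP2B6-2.2kb HepG2 line in DMEM with 10% FBS; compounds (15 concentrations) and 0.75 uM PK11195 final, 24 h at 37 C/5% CO2, then ONE-Glo luminescence after 30 min.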

[8] = qHTS assay to identify small molecule antagonists of the estrogen related receptor signaling pathway with the pleiotropic PPARgamma coactivator (PGC) from Tox21 10K library - cell viability counter screen (AID 1224840; active = well fitted cell-killing curve with a large enough effect in the repeat runs, not every such curve was filed as active; note: nearly all actives have a fitted effect of over 40% in size)
In short: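 Viability counter screen, PGC/ERR cells: 17.5 h compound exposure at 37 C, CellTiter-Fluor fluorescence endpoint.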

[9] = qHTS assay to identify small molecule antagonists of the estrogen related receptor signaling pathway with the pleiotropic PPARgamma coactivator (PGC) from Tox21 10K library (AID 1224841; call rule not given here; note: actives are mostly falling curves and most rising ones were filed inactive; nearly all actives have a fitted effect of over 50% in size; note: potency is the fitted concentration of half-maximal effect)
In short: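 In the PGC/ERR line, DMSO solutions of test chemicals are pin-delivered to 2,000 cells/well six hours after dispensing. Following eighteen hours' incubation, One-Glo reagent is added and luminescence recorded.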

[10] = qHTS assay to identify small molecule agonists of the estrogen related receptor signaling pathway with the pleiotropic PPARgamma coactivator (PGC) from Tox21 10K library (AID 1224842); note: nearly all actives have a fitted effect of over 15% in size
In short: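 Luminescence from One-Glo (30 min, room temperature) measured after PGC/ERR cells had 18 h at 37 C with pinned compound (23 nL in DMSO). Cells had been seeded at 2,000 per well and pre-incubated 6 h.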

[11] = biological target: Thyrotropin receptor (Homo sapiens) (UniProt P16473); experiment: qHTS assay to identify small molecule agonists of the thyroid stimulating hormone receptor (TSHR) signaling pathway (AID 1224843; calls by dose curve; note: nearly all actives have a fitted effect of over 45% in size)
In short: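 Agonist activity read as cAMP rise via d2/cryptate HTRF competition, 1 h room-temperature detection, in HEK293 cells expressing TSHR. Fifteen-point titrations, each run in triplicate, with a 30 min room-temperature incubation beforehand.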

[12] = qHTS assay to identify small molecule agonists of the hypoxia (HIF-1) signaling pathway - cell viability counter screen (AID 1224844; calls by dose curve; note: nearly all actives have a fitted effect of over 50% in size)
In short: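 Same wells as the HIF-1 reporter screen; ME-180 cells carrying HRE-bla, 17 hr treatment at 37C; CellTiter-Glo luminescence read after 30 min at room temperature.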

[13] = qHTS assay to identify small molecule agonists of H2AX (AID 1224845; active = well fitted activation curve with a large enough effect in the signal ratio in the repeat runs, not every such curve was filed as active; the % refers to the signal ratio)
In short: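 Phospho-H2AX Ser139 measured by HTRF (ex 320 nm; em 665 and 620 nm) after 24 hr antibody incubation. Compounds, 15 concentrations, 0.76% DMSO, were applied to CHO-K1 cells for 3hr at 37C before lysis.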

[14] = qHTS assay to identify small molecule agonists of H2AX - cell viability counter screen (AID 1224847; calls by dose curve; note: nearly all actives have a fitted effect of over 30% in size; note: potency is the fitted concentration of half-maximal effect; for activity change, negative = cytotoxicity: top concentration of the series differs between compounds)
In short: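 Viability of CHO-K1 (wild type) cells after 3 hr compound exposure was measured by CellTiter-Glo luminescence.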

[15] = qHTS assay to identify small molecule antagonists of the estrogen related receptor (ERR) signaling pathway from Tox21 library (AID 1224848); note: nearly all actives have a fitted effect of over 50% in size; note: potency is the fitted concentration of half-maximal effect
In short: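 Luciferase luminescence (ONE-Glo, 30 min room temperature) was the read-out. Cells of the NTP-supplied ERR line, 2,000 per well, were given 6 h at 37 C before compound addition in DMSO and 18 h exposure at 37 C.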

[16] = qHTS assay to identify small molecule agonists of the estrogen related receptor (ERR) signaling pathway from Tox21 library (AID 1224849; calls by dose curve; note: nearly all actives have a fitted effect of over 15% in size); conditions: ERR reporter cell line, ONE-Glo luciferase, 18 h; at 92.4 µM (top of the series) unless noted
In short: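 Reporter cells (ERR, NTP source) treated with Tox21 10K compounds 18 h, 37 C. Readout: ONE-Glo luminescence, 30 min RT.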

[17] = qHTS RealTime-Glo MT Cell Viability Assay in HepG2 cells - 24 hour (AID 1224867); note: nearly all actives have a fitted effect of over 50% in size
In short: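 Viability was tracked continuously by NanoLuc luminescence from prosubstrate reduced by living HepG2 cells, at successive time points over 40 h of compound exposure. Cells with reagent were preincubated 5 h at 37 °C before compound addition.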

[18] = qHTS RealTime-Glo MT Cell Viability Assay in HEK293 cells - 32 hour (AID 1224868)
In short: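 Viability tracked continuously by luminescence as live cells reduce a prosubstrate for NanoLuc; HEK293 cells preincubated 5 h, compound-treated at 37 C, and read at 0, 8, 16, 24, 32 and 40 h.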

[19] = A CellTox Green Cytotoxicity Assay to monitor cytotoxicity in HEK293 cells - 0 hour (AID 1224869); note: nearly all actives have a fitted effect of over 50% in size; note: potency is the fitted concentration of half-maximal effect
In short: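 Homogeneous no-lysis format: HEK293 cell suspension mixed with CellTox Green reagent, seeded, incubated 5 h at 37 C/5% CO2, then dosed by pintool with compound in DMSO.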

[20] = qHTS assay to identify small molecule agonists of the hypoxia (HIF-1) signaling pathway (AID 1224846; active = well fitted activation curve with a large enough effect in the signal ratio in the repeat runs, not every such curve was filed as active; the % refers to the signal ratio)
In short: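 In ME-180 cells bearing an HRE-bla construct, 17 h treatment with DMSO-dissolved compounds at 37C was followed by CCF4-AM loading to quantify reporter induction.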
% is set by controls: 0 for no effect and ±100 for the full control effect.

Chain of Nuclear receptor subfamily 1 group I member 3 (Homo sapiens) (Q14994 whole entry, looked up): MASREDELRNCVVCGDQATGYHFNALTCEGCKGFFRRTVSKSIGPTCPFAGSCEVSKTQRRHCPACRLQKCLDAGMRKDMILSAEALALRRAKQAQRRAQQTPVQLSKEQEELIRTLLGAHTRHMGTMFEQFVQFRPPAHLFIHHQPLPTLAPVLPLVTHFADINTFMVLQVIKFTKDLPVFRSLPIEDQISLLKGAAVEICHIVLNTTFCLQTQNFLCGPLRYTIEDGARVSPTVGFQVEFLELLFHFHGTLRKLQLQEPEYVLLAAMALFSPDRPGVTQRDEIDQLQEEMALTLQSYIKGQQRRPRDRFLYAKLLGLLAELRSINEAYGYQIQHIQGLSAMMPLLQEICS
Chain of Thyrotropin receptor (Homo sapiens) (P16473 whole entry, looked up): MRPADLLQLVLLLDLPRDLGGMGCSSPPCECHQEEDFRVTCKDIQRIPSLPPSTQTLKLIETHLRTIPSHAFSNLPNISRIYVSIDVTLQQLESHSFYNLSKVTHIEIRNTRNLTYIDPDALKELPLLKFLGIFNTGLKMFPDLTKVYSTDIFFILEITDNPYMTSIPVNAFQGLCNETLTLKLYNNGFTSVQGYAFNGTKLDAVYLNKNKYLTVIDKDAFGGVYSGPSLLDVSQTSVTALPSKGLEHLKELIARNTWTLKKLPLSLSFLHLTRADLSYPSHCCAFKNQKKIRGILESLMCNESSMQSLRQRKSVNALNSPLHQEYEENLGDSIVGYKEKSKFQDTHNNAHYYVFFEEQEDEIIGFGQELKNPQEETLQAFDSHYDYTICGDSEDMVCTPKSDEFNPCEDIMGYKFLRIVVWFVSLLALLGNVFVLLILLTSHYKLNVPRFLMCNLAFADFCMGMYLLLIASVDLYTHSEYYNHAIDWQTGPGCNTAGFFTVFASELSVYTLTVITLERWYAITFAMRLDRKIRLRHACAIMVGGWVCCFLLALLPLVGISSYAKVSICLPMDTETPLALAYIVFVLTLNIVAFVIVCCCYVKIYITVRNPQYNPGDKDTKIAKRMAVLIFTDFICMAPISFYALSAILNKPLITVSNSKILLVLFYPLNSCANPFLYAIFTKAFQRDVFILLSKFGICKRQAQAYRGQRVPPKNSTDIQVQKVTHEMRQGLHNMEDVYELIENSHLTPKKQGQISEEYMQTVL
Chain of Luciferin 4-monooxygenase (Photinus pyralis) (P08659 whole entry, looked up): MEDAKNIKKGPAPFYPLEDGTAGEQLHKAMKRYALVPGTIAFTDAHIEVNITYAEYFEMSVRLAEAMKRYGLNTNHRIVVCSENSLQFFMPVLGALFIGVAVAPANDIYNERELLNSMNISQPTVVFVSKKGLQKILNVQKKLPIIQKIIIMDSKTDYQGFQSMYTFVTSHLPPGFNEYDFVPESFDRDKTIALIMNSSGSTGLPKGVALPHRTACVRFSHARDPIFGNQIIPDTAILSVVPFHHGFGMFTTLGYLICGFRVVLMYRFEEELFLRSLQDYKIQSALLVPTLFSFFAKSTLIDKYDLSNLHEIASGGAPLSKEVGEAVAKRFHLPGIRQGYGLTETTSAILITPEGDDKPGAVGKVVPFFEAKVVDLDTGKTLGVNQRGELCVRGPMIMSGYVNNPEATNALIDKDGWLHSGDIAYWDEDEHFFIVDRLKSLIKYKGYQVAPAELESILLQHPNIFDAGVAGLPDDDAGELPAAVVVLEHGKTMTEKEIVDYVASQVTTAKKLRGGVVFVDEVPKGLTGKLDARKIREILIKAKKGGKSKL

Cc1cccc(C)c1NC(=O)C(C)N (centres undefined)
inactive: outcome [1] | Potency [2] | Potency [3] | Potency [4] | Potency [5] | Potency [6] | Potency [7] | Potency [8] | Potency [9] | outcome [10] | Potency [11] | Potency [12] | outcome [13] | Potency [14] | Potency [15] | activity change, positive = activation [16] 3.88% [at 42.5 µM] | Potency [17] | Potency [18]
active: Potency [19] 21.3 µM

COC(=O)c1c(Cl)c(Cl)c(C(=O)OC)c(Cl)c1Cl
active: Potency [7] 54.5 µM and 8.63 µM
4.6% (inactive) and 15.8% (active): activity change, positive = activation [16]
inactive: outcome [1] | Potency [2] | Potency [4] | Potency [5] | Potency [6] | Potency [8] | Potency [9] | outcome [10] | Potency [12] | outcome [20] | Potency [15] | Potency [17] | Potency [19]

CCOC(=O)Nc1ccc(NCc2ccc(F)cc2)nc1N
inactive: outcome [1] | Potency [2] | Potency [4] | Potency [5] | Potency [6] | Potency [7] | Potency [8] | Potency [9] | outcome [10] | Potency [11] | Potency [12] | outcome [13] | Potency [14] | activity change, positive = activation [16] -17.8% [at 42.5 µM] | Potency [17] | Potency [18] | Potency [19]

O=C1CC2CC1C1CCCC21 (centres undefined)
inactive: Potency [2] | Potency [3] | Potency [4] | Potency [5] | Potency [6] | Potency [7] | Potency [8] | Potency [9] | outcome [10] | Potency [11] | Potency [12] | outcome [13] | outcome [20] | Potency [14] | Potency [15] | activity change, positive = activation [16] -0.257% | Potency [17] | Potency [18]

O=C(CCCN1CCC(O)(c2cccc(C(F)(F)F)c2)CC1)c1ccc(F)cc1
inactive: outcome [1] | Potency [2] | Potency [3] | Potency [4] | Potency [5] | Potency [7] | Potency [8] | outcome [10] | Potency [11] | Potency [12] | outcome [13] | Potency [14] | Potency [15] | activity change, positive = activation [16] -10.2% [at 42.5 µM] | Potency [17] | Potency [19]

CN1CC(=O)NC1=N
inactive: Potency [2] | Potency [3] | Potency [4] | Potency [5] | Potency [6] | Potency [7] | Potency [8] | Potency [9] | outcome [10] | Potency [11] | Potency [12] | outcome [13] | outcome [20] | Potency [14] | Potency [15] | activity change, positive = activation [16] 4.02% [at 42.5 µM] | Potency [17] | Potency [18] | Potency [19]

CC(C)(c1ccc(O)cc1)c1ccc(O)cc1
inactive and 103 µM (active): Potency [14]
active: Potency [3] 39.5 µM and 36.2 µM | Potency [7] 30.3 µM and 11.1 µM | Potency [9] 60.4 µM and 60.4 µM [inhibitor] | Potency [15] 30.3 µM
inactive: outcome [1] | Potency [4] | Potency [5] | Potency [6] | outcome [10] | Potency [11] | Potency [12] | outcome [13] | outcome [20] | Potency [17] | Potency [19]

CC1(C)C(O)C(C)(C)C1O (centres undefined)
inactive: Potency [2] | Potency [3] | Potency [4] | Potency [5] | Potency [6] | Potency [7] | Potency [8] | Potency [9] | outcome [10] | Potency [11] | Potency [12] | outcome [13] | outcome [20] | Potency [14] | Potency [15] | activity change, positive = activation [16] 1.44% | Potency [17] | Potency [18] | Potency [19]

CO[C@]12C[C@@H](COC(=O)c3cncc(Br)c3)CN(C)[C@@H]1Cc1cn(C)c3cccc2c13
inactive: Potency [2] | Potency [3] | Potency [4] | Potency [5] | Potency [6] | Potency [7] | Potency [8] | Potency [9] | outcome [10] | Potency [11] | Potency [12] | outcome [13] | outcome [20] | Potency [14] | Potency [15] | activity change, positive = activation [16] 6.2% [at 42.5 µM] | Potency [17] | Potency [18] | Potency [19]

CCC(C)S (centres undefined)
inactive: viability change, negative = cytotoxic [2] 1.27% [at 3.27 µM] | activity change, negative = inhibition [3] 5.34% [at 4.07 µM] | viability change, negative = cytotoxic [4] 6.36% [at 3.27 µM] | activity change, negative = cytotoxicity [5] 4.49% [at 3.26 µM] | activity, negative = inhibition [6] -7.32% [at 3.26 µM] | activation [7] 0.262% [at 3.27 µM] | viability change, negative = cytotoxic [8] 2.53% [at 3.27 µM] | activity, negative = inhibition [9] 1.33% [at 3.27 µM] | activation [10] 0.822% [at 3.27 µM] | activation [11] -2.63% [at 3.27 µM] | activity change, negative = cytotoxicity [12] 6.65% [at 2.72 µM] | activation (H2AX phosphorylation) [13] -0.0858% [at 5.45 µM] | activation [20] -1.24% [at 2.67 µM] | activity change, negative = cytotoxicity [14] 4.19% [at 5.43 µM] | activity, negative = inhibition [15] 2.44% [at 3.27 µM] | activity change, positive = activation [16] 2.37% [at 3.27 µM] | activity change, negative = cytotoxicity [17] 1.23% [at 2.72 µM] | activity change, negative = cytotoxic [18] 3.1% [at 2.72 µM] | cytotoxicity [19] -0.294% [at 2.72 µM]

C[C@H](NC(CCc1ccccc1)C(=O)O)C(=O)N1CCC[C@H]1C(=O)O (some centres undefined)
active: Potency [15] 5.96 µM
inactive: outcome [1] | Potency [2] | Potency [3] | Potency [4] | Potency [5] | Potency [6] | Potency [7] | Potency [8] | Potency [9] | outcome [10] | Potency [11] | Potency [12] | outcome [13] | outcome [20] | Potency [14] | activity change, positive = activation [16] -0.914% [at 42.5 µM] | Potency [17] | Potency [18] | Potency [19]

Brc1c(NC2=NCCN2)ccc2nccnc12
inactive: outcome [1] | Potency [2] | Potency [4] | Potency [5] | Potency [7] | Potency [8] | Potency [9] | outcome [10] | Potency [11] | Potency [12] | outcome [13] | Potency [14] | Potency [15] | activity change, positive = activation [16] 3.51% [at 42.5 µM] | Potency [17] | Potency [18] | Potency [19]
